# Experimental data: paper PMC11062922 (Nature Chemical Biology, 2023)
# Like-named read-outs stand apart in the source and are kept apart here.
# Tests used:
# Set-up in all cases: species or system human, MV4-11 + K-562 + COLO205 + SK-N-BE2 + OVCAR-8
# [1] = test system: FN3KRP; conditions: read-out: apparent Kd; compound concentrations: 100 nM and 1000 nM (sheet 'Samples'), CATDS: 1; n = 1
# [2] = test system: FLT4; conditions: read-out: apparent Kd, n = 1
# [3] = test system: NQO2; conditions: read-out: apparent Kd; compound concentrations: 100 nM and 1000 nM (sheet 'Samples'), CATDS: 0.45168770198248398; n = 1
# [4] = test system: GARS; conditions: read-out: apparent Kd; compound concentrations: 100 nM and 1000 nM (sheet 'Samples'), CATDS: 0.112943260502492; n = 1
# [5] = test system: MAP3K6; conditions: read-out: apparent Kd; compound concentrations: 100 nM and 1000 nM (sheet 'Samples'), CATDS: 0.103040219928506; n = 1
# [6] = test system: MTOR; conditions: read-out: apparent Kd; compound concentrations: 100 nM and 1000 nM (sheet 'Samples'), CATDS: 0.20477857042049299; n = 1
# [7] = test system: PIK3C2A; conditions: read-out: apparent Kd; compound concentrations: 100 nM and 1000 nM (sheet 'Samples'), CATDS: 0.109461657335159; n = 1
# [8] = test system: PIK3CA; conditions: read-out: apparent Kd; compound concentrations: 100 nM and 1000 nM (sheet 'Samples'), CATDS: 0.41958784794042803; n = 1
# [9] = test system: PRKDC; conditions: read-out: apparent Kd; compound concentrations: 100 nM and 1000 nM (sheet 'Samples'), CATDS: 0.14221616768717599; n = 1
# [10] = test system: RAB14; conditions: read-out: apparent Kd; compound concentrations: 100 nM and 1000 nM (sheet 'Samples'), CATDS: 0.14270902117051201; n = 1
# [11] = test system: FLT3; conditions: read-out: apparent Kd, n = 1
# [12] = test system: GRK6; conditions: read-out: apparent Kd, n = 1
# [13] = test system: ILK; conditions: read-out: apparent Kd; compound concentrations: 100 nM and 1000 nM (sheet 'Samples'), CATDS: 0.155345852963269; n = 1
# [14] = test system: MAP2K1; conditions: read-out: apparent Kd; compound concentrations: 100 nM and 1000 nM (sheet 'Samples'), CATDS: 0.15695729249265; n = 1
# [15] = test system: MYLK3; conditions: read-out: apparent Kd, n = 1
# [16] = test system: TNIK; conditions: read-out: apparent Kd, n = 1
# [17] = test system: JAK2; conditions: read-out: apparent Kd, n = 1
# [18] = test system: MAPK10; conditions: read-out: apparent Kd; compound concentrations:100 nM and 1000 nM (sheet 'Samples'); n = 1
# [19] = test system: MAPK9; conditions: read-out: apparent Kd; compound concentrations:100 nM and 1000 nM (sheet 'Samples'); n = 1
# [20] = test system: NLK; conditions: read-out: apparent Kd, n = 1
# [21] = test system: GAK; conditions: read-out: apparent Kd; compound concentrations: 100 nM and 1000 nM (sheet 'Samples'), CATDS: 0.42692129692206698; n = 1
# [22] = test system: RIPK2; conditions: read-out: apparent Kd; compound concentrations: 100 nM and 1000 nM (sheet 'Samples'), CATDS: 0.40204852474639502; n = 1
# [23] = test system: GSK3A; conditions: read-out: apparent Kd; compound concentrations:100 nM and 1000 nM (sheet 'Samples'); n = 1
# [24] = test system: MAP3K11; conditions: read-out: apparent Kd; compound concentrations:100 nM and 1000 nM (sheet 'Samples'); n = 1
# [25] = test system: PRKCA; conditions: read-out: apparent Kd; compound concentrations:100 nM and 1000 nM (sheet 'Samples'); n = 1
# [26] = test system: PRKCB; conditions: read-out: apparent Kd; compound concentrations:100 nM and 1000 nM (sheet 'Samples'); n = 1
# [27] = test system: RET; conditions: read-out: apparent Kd; compound concentrations:100 nM and 1000 nM (sheet 'Samples'); n = 1
# [28] = test system: STRADA; conditions: read-out: apparent Kd; compound concentrations:100 nM and 1000 nM (sheet 'Samples'); n = 1
# [29] = test system: FER; conditions: read-out: apparent Kd; compound concentrations: 100 nM and 1000 nM (sheet 'Samples'), CATDS: 0.23966612691904199; n = 1
# [30] = test system: IGF1R; conditions: read-out: apparent Kd; compound concentrations: 100 nM and 1000 nM (sheet 'Samples'), CATDS: 0.234502945323845; n = 1
# [31] = test system: INSR; conditions: read-out: apparent Kd; compound concentrations: 100 nM and 1000 nM (sheet 'Samples'), CATDS: 0.33480579514984299; n = 1
# [32] = test system: MAP3K1; conditions: read-out: apparent Kd; compound concentrations:100 nM and 1000 nM (sheet 'Samples'); n = 1
# [33] = test system: MAP4K5; conditions: read-out: apparent Kd; compound concentrations:100 nM and 1000 nM (sheet 'Samples'); n = 1
# [34] = test system: NUAK1; conditions: read-out: apparent Kd; compound concentrations:100 nM and 1000 nM (sheet 'Samples'); n = 1
# [35] = test system: NUAK2; conditions: read-out: apparent Kd; compound concentrations:100 nM and 1000 nM (sheet 'Samples'); n = 1
# [36] = test system: SLK; conditions: read-out: apparent Kd; compound concentrations:100 nM and 1000 nM (sheet 'Samples'); n = 1
# [37] = test system: STK10; conditions: read-out: apparent Kd; compound concentrations:100 nM and 1000 nM (sheet 'Samples'); n = 1
# [38] = compound concentrations: 100 nM and 1000 nM (sheet 'Samples'), CATDS: 1
# [39] = compound concentrations:100 nM and 1000 nM (sheet 'Samples')
smiles,measurement,setting,value
Cn1nc(-c2ccc(NC(=O)Nc3ccc4ccccc4c3)c(F)c2)c2cnc(NCCN3CCOCC3)nc21.O=C(O)C(F)(F)F [SB-750250-M],potency estimated from few doses,[1],1800 nM
CN1C(=O)C(c2c[nH]c3ccccc23)=C(c2c[nH]c3ccccc23)C1=O [RO0316045-000],potency estimated from few doses,"[2]; compound concentrations: 100 nM and 1000 nM (sheet 'Samples'), CATDS: 0.55988503208503904",1370 nM
same,potency estimated from few doses,[3],2110 nM
Nc1ncnc2c1ncn2-c1cccc2ccccc12 [SKF-97184],potency estimated from few doses,[4],1670 nM
same,potency estimated from few doses,[5],2270 nM
same,potency estimated from few doses,[6],419 nM
same,potency estimated from few doses,[7],1840 nM
same,potency estimated from few doses,[8],132 nM
same,potency estimated from few doses,[9],896 nM
same,potency estimated from few doses,[10],889 nM
CC(C)c1ccc2c(c1)NC(=O)/C2=N/Nc1ccc(S(N)(=O)=O)cc1 [GW300653X],potency estimated from few doses,[11]; [38],716 nM
c1ccc(-c2cnc3nccnn23)cc1 [AH20685XX],potency estimated from few doses,[12]; [38],2060 nM
COc1cc[nH]c1/C=C1\C(=O)Nc2ccccc21 [RO0272159-000],potency estimated from few doses,"[11]; compound concentrations: 100 nM and 1000 nM (sheet 'Samples'), CATDS: 0.77308167829792795",55.1 nM
same,potency estimated from few doses,[13],1910 nM
same,potency estimated from few doses,[14],1850 nM
same,potency estimated from few doses,"[15]; compound concentrations: 100 nM and 1000 nM (sheet 'Samples'), CATDS: 0.17793919150823601",1280 nM
same,potency estimated from few doses,"[16]; compound concentrations: 100 nM and 1000 nM (sheet 'Samples'), CATDS: 0.18945964172461099",1080 nM
O=C1Nc2ccccc2/C1=C/Nc1ccc2[nH]c(=O)[nH]c2c1 [GW284408X],potency estimated from few doses,"[11]; compound concentrations: 100 nM and 1000 nM (sheet 'Samples'), CATDS: 0.54453262493036503",348 nM
same,potency estimated from few doses,"[15]; compound concentrations: 100 nM and 1000 nM (sheet 'Samples'), CATDS: 0.46220060091739101",485 nM
Cn1c(=O)c(Oc2ccc(F)cc2F)cc2cnc(NC3CCOCC3)nc21 [RO3304806-000],potency estimated from few doses,[12]; [39],1350 nM
same,potency estimated from few doses,[17]; [39],603 nM
same,potency estimated from few doses,[18],1000 nM
same,potency estimated from few doses,[19],1780 nM
same,potency estimated from few doses,[20]; [39],1620 nM
C/C(Nc1ccc(S(N)(=O)=O)cc1)=C1/C(=O)Nc2ccccc21 [GW335962X],potency estimated from few doses,[11]; [39],524 nM
same,potency estimated from few doses,[15]; [39],629 nM
same,potency estimated from few doses,[16]; [39],2260 nM
COc1cc(Nc2ccnc3ccc(C(F)(F)F)cc23)cc(OC)c1OC [GW577382X],potency estimated from few doses,[21],305 nM
same,potency estimated from few doses,"[20]; compound concentrations: 100 nM and 1000 nM (sheet 'Samples'), CATDS: 0.239785961160628",1230 nM
same,potency estimated from few doses,[22],340 nM
Cl.NS(=O)(=O)c1cccc(Nc2cc(-c3ccc(F)cc3)n[nH]2)c1 [GW824645A_PKIS2],potency estimated from few doses,[11]; [38],342 nM
COc1ccc(C2=C(Nc3cccc(C(=O)O)c3)C(=O)NC2=O)cc1 [SB-390765],potency estimated from few doses,[23],82.8 nM
CN(C)C/C=C/C(=O)Nc1ccc(C(=O)Nc2cccc(Nc3ncc(Cl)c(-c4c[nH]c5ccccc45)n3)c2)cc1 [THZ1],potency estimated from few doses,[11]; [39],1310 nM
same,potency estimated from few doses,[2]; [39],904 nM
same,potency estimated from few doses,[24],743 nM
same,potency estimated from few doses,[25],191 nM
same,potency estimated from few doses,[26],727 nM
same,potency estimated from few doses,[27],921 nM
same,potency estimated from few doses,[28],2370 nM
COc1cc2c(cc1Nc1nc(N3CCc4ccccc43)c3cc[nH]c3n1)N(C(=O)CN(C)C)CC2 [GSK2186269A],potency estimated from few doses,[29],915 nM
same,potency estimated from few doses,[30],959 nM
same,potency estimated from few doses,[31],493 nM
same,potency estimated from few doses,"[17]; compound concentrations: 100 nM and 1000 nM (sheet 'Samples'), CATDS: 0.21851313363519401",1130 nM
C[C@@H](Oc1cc(-n2cnc3cc(-c4cnn(C)c4)ccc32)sc1C(N)=O)c1ccccc1Cl [GSK580432A],potency estimated from few doses,[11]; [39],1300 nM
same,potency estimated from few doses,[2]; [39],1610 nM
same,potency estimated from few doses,[32],129 nM
same,potency estimated from few doses,[33],1040 nM
same,potency estimated from few doses,[34],598 nM
same,potency estimated from few doses,[35],525 nM
same,potency estimated from few doses,[36],615 nM
same,potency estimated from few doses,[37],160 nM
